{
  "source": "PubChem BioAssay AID2284355",
  "about": "(EPA ToxCast)",
  "note": "Results filed as inconclusive are left out. Activity calls are given as the source filed them. The calls were made as follows: active = hit-call score of the fitted dose curve at least 0.9, where 1 is the maximum; inconclusive = response in the unintended direction; inactive = score below 0.9.",
  "data": [
    {"tested_on": "rainbow trout Retinoid X Receptor beta (RXRb)", "experiment": "ATG_rtRXRb_EcoTox2: Attagene TRANS-FACTORIAL EcoTox-2 HepG2 Assay for rainbow trout Retinoid X Receptor beta (RXRb)", "protocol": "ATG_EcoTox2 is a cell-based, multiplexed assay created by modifying the existing Attagene TRANS-FACTORIAL system to include a panel of nuclear receptors from some or all the following species: human (Homo sapiens), african clawed frog (Xenopus laevis), rainbow trout (Oncorhynchus mykiss), japanese medaka (Oryzias latipes), and zebrafish (Danio rerio). The ECOTOX2-FACTORIAL format uses HepG2, a human liver cell line, with measurements taken at 24 hours after chemical dosing in a 24-well plate. ATG_rtRXRb_EcoTox2 is one of 29 assay components calculated in the ATG_EcoTox2 assay. It is designed to make measurements of mRNA induction, a form of inducible reporter, as detected with fluorescence intensity signals by Reverse transcription polymerase chain reaction (RT-PCR) and Capillary electrophoresis technology.The assay endpoint ATG_rtRXRb_EcoTox2 was analyzed in the positive analysis fitting direction relative to DMSO as the negative control and baseline of activity. Using a type of inducible reporter, measures of mRNA for gain-of-signal activity can be used to understand the reporter gene at the transcription factor-level as they relate to the gene RXRb. Furthermore, this assay endpoint can be referred to as a primary readout, because this assay has produced multiple assay endpoints where this one serves a reporter gene function. […]", "values": [
      {"smiles": "[Cl][Sn]([c]1ccccc1)([c]1ccccc1)[c]1ccccc1", "AC50": "0.119 µM (active)"}
    ]}
  ]
}
